Laboratory results taken from PubChem BioAssay (NCI).
The panel holds about 79,000 compounds, 15% with a hit somewhere; the sample as a whole holds those more often. Unmarked numbers belong to inactive results. The source made the active and inactive calls. Rule as the data show it: active = growth inhibition above about 70%; inactive = the rest.

Assay: NCI Yeast Anticancer Drug Screen. Data for the cln2 rad14 strain (AID 165);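 also: 0% = growth equal to vehicle treated cultures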
Conditions: S. cerevisiae cln2 rad14 strain, stronger effect = higher value
Description: Growth inhibition of yeast strains with defined genetic alterations is measured as a screen for potential anti-cancer activity. Selected strains with alterations in DNA damage repair or cell cycle control were exposed to compounds and growth inhibition was measured relative to vehicle treated controls. The strain used in this assay is cln2 rad14

[1] = at 5.0 µM (retest, dose inferred, filed as 0.5)
[2] = at 50.0 µM (retest, dose inferred, filed as 5.0)

SMILES	growth inhibition [1]	growth inhibition [2]	growth inhibition (at 50.0 µM)
COc1ccc(-n2cc(-c3ccc(Cl)cc3)c3c(N)ncnc32)cc1	13%	25%	87.1% (active)
CCCCCCCCCCCCCCCCCCSSCCCCCCCCCCCCCCCCCC	-4%	4%	80.9% (active)
C=CCc1cccc(/C=N\N=C(/N)NO)c1O	-6%	26%	48.6%
COC(=O)C(=O)C(C(=O)Nc1cccc(C)c1C)C1Sc2ccccc2NC1=O (configuration not stated)	95% (active)	95% (active)	52.8%
CC(C)(c1ccc(OC#N)cc1)c1ccc(OC#N)cc1	23%	88% (active)	61.4%
[Cl][Sn]([CH2][CH2][Sn]([Cl])([c]1ccccc1)[c]1ccccc1)([c]1ccccc1)[c]1ccccc1	97% (active)	96% (active)	87.5% (active)
CCCCC(O)(c1ccc2nc(NC(=O)OC)[nH]c2c1)c1cccs1 (configuration not stated)	-15%	10%	36%
O=S(=O)(Sc1ccccc1)C(c1ccccc1)c1ccccc1	1%	28%	-12.8%
NC1NCCC(=O)N1CCc1c[nH]c2ccccc12 (configuration not stated)	31%	99% (active)	22.3%
O=C1CC2(CCCC2)C(=O)N1c1ccc(N2C(=O)CC3(CCCC3)C2=O)cc1	-5%	-7%	44.1%
Cc1cc(C)[nH]c(=S)n1.[Pt]	2%	7%	81.3% (active)
CCCCCCCCCCOC(=O)Nc1ccc(C)c(NC(=O)OCCCCCCCCCC)c1	2%	-13%	23.1%
Cc1nc(N)nn1C	-4%	0%	6.7%
COC(=O)C(=[N+]=[N-])C(=O)c1ccc(Cl)cc1	0%	19%	44.4%
